Assay outcomes: PubChem BioAssay, The Scripps Research Institute Molecular Screening Center
FBW7 act – FBW7 E3 ligase activators, primary screen, biochemical, AlphaScreen, human; F-box/WD repeat-containing protein 7 (Homo sapiens), Q969H0; AlphaScreen FBW7–phospho-cyclin E peptide binding, activator screen; normalized activity (activation), % at 26.1 µM; 650,000 tested, 0.13% active; AID 1259310, 2017; in the data active means normalized activity above about 1.9%;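 further: purified mutant Fbw7 with reduced substrate affinity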
GPR151 ag – activators of human GPR151, primary screen, cell-based, PathHunter beta-arrestin, luminescence; PathHunter beta-arrestin GPR151 cells; activation, % at 11.2 µM; 650,000 tested, 1% active; in the data active means activation above about 4.9%;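 further: 0% = median of compound wells and 100% = cells with positive control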
Target sequence (Q8TDV0 whole entry, looked up): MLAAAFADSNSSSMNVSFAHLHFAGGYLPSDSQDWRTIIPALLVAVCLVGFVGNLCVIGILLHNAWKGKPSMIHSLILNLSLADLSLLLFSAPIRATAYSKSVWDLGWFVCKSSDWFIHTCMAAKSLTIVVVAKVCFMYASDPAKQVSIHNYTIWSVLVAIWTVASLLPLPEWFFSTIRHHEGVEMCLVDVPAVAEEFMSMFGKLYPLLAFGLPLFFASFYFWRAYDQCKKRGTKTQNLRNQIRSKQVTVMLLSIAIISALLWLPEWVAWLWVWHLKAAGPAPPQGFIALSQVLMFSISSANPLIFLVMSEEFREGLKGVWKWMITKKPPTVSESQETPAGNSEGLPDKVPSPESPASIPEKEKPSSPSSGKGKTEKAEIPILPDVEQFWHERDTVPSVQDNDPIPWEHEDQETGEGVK
MITF inh – MITF inhibitors, primary screen, biochemical, AlphaScreen, human. inhibition, % at 2.6 µM. 650,000 tested, 0.91% active. Microphthalmia-associated transcription factor (Homo sapiens), O75030. AlphaScreen MITF homodimerization, bead proximity signal; in the data active means inhibition above about 50%;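 further: 0% = vehicle wells with protein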
TEAD-YAP inh – TEAD-YAP interaction inhibition, primary screen, TEAD-YAP interaction inhibitor project, luminescence, HEK-TIYL cells | TEAD-Gal4/YAP UAS-luciferase luminescence | inhibition, % at 9.12 µM | 640,000 tested, 1.4% active | AID 1259422, 2018; in the data active means inhibition above about 32%;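 further: 0% = median of test compound wells and 100% = reference inhibitor wells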
MITF inh conf – MITF inhibitors, retest of hits, confirmation, biochemical, AlphaScreen, triplicate. shares compounds with MITF inh. AlphaScreen MITF homodimerization, biotin/His-MITF beads. inhibition, % at 2.6 µM. 4,700 tested, 16% active;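 active means inhibition above a cutoff derived from the DMSO control wells, cut at about 28% in these data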;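 further: 0% = MITF dimer wells with DMSO only; inhibitors lower the bead chemiluminescence by keeping MITF from dimerizing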
AS interf DR – AlphaScreen optical interference compounds, dose response, counter-screen, biochemical, HTS; shares compounds with MITF inh; AlphaScreen optical interference counterscreen, cell-free; IC50, µM; 480 tested, 6% active; AID 1259373, 2018; call rule not given here
AlphaScreen intf2 – AlphaScreen optical interference compounds, counter-screen for MITF inhibitor project, biochemical, triplicate | inhibition, % at 2.6 µM | shares compounds with MITF inh | 4,700 tested, 7.6% active | LysRS AlphaScreen counterscreen, signal interference | AID 1259376, 2018;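 active means inhibition above a cutoff derived from the DMSO control wells, cut at about 30% in these data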
Active calls of the source: *; nt = not tested or not shown. In the library only some 3.5% were active in any assay of this set; here they are far more common.

SMILES	FBW7 act	GPR151 ag	MITF inh	TEAD-YAP inh	MITF inh conf	AlphaScreen intf2	others
O=C(O)c1ccccc1C(=O)Nc1nnc(SCC(=O)N2CCc3ccccc32)s1	0	-1	17	14	nt	nt
CC(=O)c1cccc(NC(=O)c2cc3cc4c5c(c3oc2=N)CCCN5CCC4)c1	0	2	-4	9	nt	nt
OCCC1CN(Cc2cccn2-c2cccnc2)CCN1CCCc1ccccc1 (configuration not stated)	0	-1	2	4	nt	nt
CCN1CCN(CCOc2ccc(Cl)cc2Br)CC1	0	-2	57*	5	9	14
CS(=O)(=O)N1CCN(Cc2cccc(Br)c2)CC1	0	1	63*	-12	14	15
CC(C)NS(=O)(=O)Nc1ccccc1C(=O)O	0	-1	6	5	nt	nt
C=CCc1cc(Cl)ccc1OCCCN1CCN(CC)CC1	0	-2	81*	11	1	19
CCN(CC(=O)N1CCCCC1)S(=O)(=O)c1ccc(Cl)cc1	0	4	9	0	nt	nt
Cc1nc(N)nc2nc[nH]c(=O)c12	0	0	-7	7	nt	nt
O=C1N[C@@H](COCc2ccccc2)C(=O)N2CCN(C(=O)NC3CCCCC3)C[C@H]12	0	2	72*	-1	68*	-4	AS interf DR=>6.5
Cc1cc(C)cc(NC(=O)c2ccccc2Br)c1	0	1	-6	-11	nt	nt
Cc1cccc(NC(=O)Cc2ccc3c(c2)OCO3)n1	2	0	-3	-30	nt	nt
Cc1cc(OCCCCN2CCN(C)CC2)ccc1[N+](=O)[O-]	0	-1	56*	-7	7	3
O=C(CN1CCN(C/C=C/c2ccccc2)CC1)N1CCCc2ccccc21	0	0	85*	9	5	10
COc1cccc(/C=N\NC(=O)CNc2ccc(C)cc2)c1O	0	0	-24	-3	nt	nt
c1ccc(Nc2ncnc3nc(Nc4ccc(N5CCOCC5)cc4)[nH]c23)cc1	0	1	-12	-6	nt	nt
COc1cccc(C(=O)NNC(=O)C(=O)NCCO)c1	1	1	61*	5	-6	3
COc1cc(CN2CCC(N3CCCCC3)CC2)cc(OC)c1	1	0	40	4	nt	nt
O=C(O)Cn1cc(/C=C2\C(=O)NC(=O)N(Cc3ccccc3)C2=O)c2ccccc21	0	0	4	-1	nt	nt
COc1ccc(CCNc2nc(NCCCN3CCCC3=O)nc3c2ncn3-c2ccsc2)cc1	0	-2	16	7	nt	nt
CC(=O)c1cc(C(=O)NCC2Cc3cc(Cl)cc(-c4cnccn4)c3O2)cs1 (configuration not stated)	0	-2	10	5	nt	nt
COc1cccc(C(=O)N2CCC3(CC2)CC3C(=O)NCCCc2ccccc2)c1OC (configuration not stated)	1	0	73*	-1	-3	-3
NC(=O)CSc1ccc(-c2ccccn2)nn1	0	0	82*	-3	73*	94*
CC1CN(Cc2ccc(F)cc2F)CC(C)O1 (configuration not stated)	0	0	65*	-3	0	9
N#C/C(=C\c1cccc(Cl)c1)C(=O)NCc1ccccc1	0	0	1	1	nt	nt
C=CCC1(NCc2ccco2)CCN(C)CC1	0	0	63*	-4	0	-3
O=S(=O)(c1ccc2ccccc2c1)N1CCN(C2CCN(Cc3ccccc3)CC2)CC1	0	1	52*	9	4	16
Clc1cccc(CN2CCN(Cc3ccccn3)CC2)c1	0	2	70*	2	22	17
